From ChEMBL document CHEMBL1961873, “Compounds: GSK PKIS; Assays: Nanosyn kinase panel” (2012)
“And” between values parts separate entries of the source, which are not always exact repeats. Equal entries are not always repeated.
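Also: reported percentages are averaged inhibition values of TYRO3 kinase activity.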

What follows are compounds tested against T1, Tyrosine-protein kinase receptor TYRO3 (Homo sapiens) (UniProt Q06418). Settings: at 0.1 µM.
T1 sequence (whole entry): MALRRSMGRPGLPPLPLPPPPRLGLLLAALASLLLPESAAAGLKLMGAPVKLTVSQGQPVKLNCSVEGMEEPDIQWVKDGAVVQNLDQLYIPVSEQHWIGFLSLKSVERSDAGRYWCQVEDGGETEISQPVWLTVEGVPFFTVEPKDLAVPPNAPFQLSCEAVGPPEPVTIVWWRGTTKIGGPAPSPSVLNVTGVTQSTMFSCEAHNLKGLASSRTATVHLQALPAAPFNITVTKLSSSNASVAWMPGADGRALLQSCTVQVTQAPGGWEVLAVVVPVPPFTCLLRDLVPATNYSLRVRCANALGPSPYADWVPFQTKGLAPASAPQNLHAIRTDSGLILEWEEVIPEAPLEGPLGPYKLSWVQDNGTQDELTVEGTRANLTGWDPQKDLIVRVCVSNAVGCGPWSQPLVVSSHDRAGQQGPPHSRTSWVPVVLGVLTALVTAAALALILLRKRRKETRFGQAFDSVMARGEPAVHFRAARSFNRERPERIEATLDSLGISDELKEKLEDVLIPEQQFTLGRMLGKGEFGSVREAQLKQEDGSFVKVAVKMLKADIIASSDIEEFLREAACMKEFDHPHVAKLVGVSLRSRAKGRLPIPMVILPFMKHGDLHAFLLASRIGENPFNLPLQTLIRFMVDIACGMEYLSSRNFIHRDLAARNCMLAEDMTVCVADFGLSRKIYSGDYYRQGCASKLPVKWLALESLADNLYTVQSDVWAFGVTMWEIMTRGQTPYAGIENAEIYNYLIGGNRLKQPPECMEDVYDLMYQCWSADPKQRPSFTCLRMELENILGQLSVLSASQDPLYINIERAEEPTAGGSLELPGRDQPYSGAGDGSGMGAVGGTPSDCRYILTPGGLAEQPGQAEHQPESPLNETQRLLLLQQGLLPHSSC
Work on CC1=C(C(=O)Nc2ccc3[nH]nc(C)c3c2)C(c2ccc(C(F)(F)F)cc2)CC(=O)N1 (stereo unspecified) yielded an inhibition of 2.07%.
Compound COc1cc(N2CCN(C(C)C)CC2)ccc1Nc1nc(Nc2cccc3ncccc23)c2cc[nH]c2n1 has an inhibition of -2.4%.
In the case of COc1cc(Nc2ncc(-c3ccccc3)o2)cc(OC)c1, the inhibition is reported as 2.81%.
COc1cccc(Nc2nccc(-c3cnn4ncccc34)n2)c1 showed an inhibition of 3.96%.
O=C(Nc1n[nH]c2nnc(-c3cccnc3)cc12)C1CC1 gave an inhibition of -0.64%.
For CN1CCN(Cc2ccc(-c3cc4ncnc(Nc5ccc(OCc6cccc(F)c6)c(Cl)c5)c4s3)o2)CC1, the inhibition was 2.09% and 4.83%.
Compound CCCNc1cccc(-n2ncc3c(N/N=C/c4ccncc4)ncnc32)c1 has an inhibition of 5.05%.
With CS(=O)(=O)Nc1ccc(-c2ccc3c(NC(=O)C4CC4)n[nH]c3c2)cc1 the inhibition was 2.75%.
COc1cccc(-n2ncc3c(N/N=C/c4ccc(C(=O)NCCN(C)C)cc4)ncnc32)c1 was tested, and the inhibition was 16.6%.
O=C(O[C@H]1CN[C@H](C#Cc2cc3ncnc(Nc4ccc(OCc5cccc(F)c5)c(Cl)c4)c3s2)C1)N1CCOCC1 was tested, and the inhibition was 3.72%.
Work on O=C(O[C@H]1CN[C@H](C#Cc2cc3ncnc(Nc4ccc5c(cnn5Cc5ccccc5)c4)c3s2)C1)N1CCOCC1 yielded an inhibition of -0.42%.
For CCn1c(-c2nonc2N)nc2cncc(C(=O)NCCNC)c21, the inhibition was 3.7%.
O=C(O[C@H]1CN[C@H](C#Cc2cc3ncnc(Nc4ccc5c(ccn5Cc5cc(F)ccc5F)c4)c3s2)C1)N1CCOCC1 gave an inhibition of 2.07%.
For c1ccc(-c2n[nH]cc2-c2ccnc(-c3ccc(OCCn4ccnc4)cc3)c2)nc1, the inhibition was 1.13%.
With COc1cc2c(cc1Nc1nc(Nc3cccc(F)c3C(N)=O)c3cc[nH]c3n1)N(C(=O)CN1CCN(C(C)C)CC1)CC2 the inhibition was -0.96%.
Work on CNC(=O)c1cncc(/C=C/c2ccccc2C)c1 yielded an inhibition of 3.13%.
N#Cc1cccc(Nc2ncc(-c3ccccc3)o2)c1 was tested, and the inhibition was 1.76%.
CCN1CCC(C(=O)Nc2n[nH]c3nnc(-c4cccc(F)c4F)cc23)CC1 was tested, and the inhibition was -1.35%.
Nc1nonc1-c1nc2cnccc2n1C1CC1 was tested, and the inhibition was 1.66% and 1.58%.
Compound O=C1Nc2ccccc2/C1=C1\CCc2cc(O)ccc21 has an inhibition of 4.69%.
For Fc1ccc(Nc2nccc(-c3c(-c4ccc(C(F)(F)F)cc4)nn4ncccc34)n2)cc1F, the inhibition was 3.71%.
CCS(=O)(=O)c1ccc(OC)c(Nc2ncc(-c3cccc(F)c3)o2)c1 was tested, and the inhibition was 6.63%.
OCCCNc1nccc(-c2c(-c3ccc(F)cc3)nn3cc(C(F)(F)F)ccc23)n1 gave an inhibition of 1.9%.
Compound CN(c1ccc(NC(=O)NCCN2CCOCC2)cc1)c1ccnc(Nc2ccc(CS(C)(=O)=O)cc2)n1 has an inhibition of 3.48%.
With Nc1nccc(-c2c(-c3ccc(F)cc3)ncn2C2CCNCC2)n1 the inhibition was -2.12% and 1.7%.
CC1(C)CC(n2cnc(-c3ccc(F)cc3)c2-c2ccnc(N)n2)CC(C)(C)N1 showed an inhibition of 0.59%.
Cn1c(-c2nonc2N)nc2cnccc21 showed an inhibition of 1.78%.
In the case of COc1ccc2ncn(-c3cc(O[C@H](C)c4ccccc4C(F)(F)F)c(C(N)=O)s3)c2c1, the inhibition is reported as -0.34%.
Work on Cc1c2ccc(N(C)c3ccnc(Nc4cccc(S(N)(=O)=O)c4)n3)cc2nn1C yielded an inhibition of 3.74%.
In the case of CNC(=O)c1ncccc1Nc1nc(Nc2cc3c(cc2OC)CCCN3C(=O)CN(C)C)nc2[nH]ccc12, the inhibition is reported as 4.43%.
Compound COC(=O)Nc1nc2cc(Oc3ccc(NC(=O)Nc4ccccc4)cc3)ccc2[nH]1 has an inhibition of 1.8%.
